From PubChem BioAssay AID504720 (Sanford-Burnham Center for Chemical Genomics, 2011) come the findings set out here.

SMILES strings stand for the structures. In all, about 350,000 compounds went through this assay and about 1,100 (0.31%) were called active. This is one part of a sample in which actives are shown more often than they occur. Values without a mark were called inactive. No stated cut-off is given here; in the data, active means activation above about 50%; inactive means the rest.

Sequence of Endoribonuclease toxin MazF (Escherichia coli (strain K12)) (P0AE70 whole entry, looked up): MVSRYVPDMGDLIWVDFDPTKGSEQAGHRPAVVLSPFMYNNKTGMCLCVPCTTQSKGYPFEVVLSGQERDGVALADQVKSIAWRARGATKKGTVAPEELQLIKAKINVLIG

The assay addresses Endoribonuclease toxin MazF (Escherichia coli (strain K12)) (UniProt P0AE70). Description: activators of E. coli MazEF toxin-antitoxin RNase, primary screen, biochemical, fluorescence, uHTS (AID 504720). The settings on record: FAM/BHQ RNA-DNA oligo cleavage fluorescence, 5 h, at 20 µM, stronger effect = higher value.
With `CSCCC1NC2(C(=O)Nc3ccc(Cl)cc32)[C@@H]2C(=O)N(C3CCCC3)C(=O)[C@H]12` (stereo partly drawn), the activation was 2.84%. The figure for `COc1ccc(N=Nc2c(-c3ccc(OC)cc3)[nH]oc2=O)cc1` is 61.5% (active); for `Cc1ccn2c(=O)c(NC(=O)c3cccc4ccccc34)c(C)nc2c1` it is 4.6%; for `CC(C)N=C1CCCC1C(=S)SSC(=S)C1CCCC1=NC(C)C` (stereo not drawn) it is 1.19%. Regarding `COc1cccc(NC(=O)c2ccc3c(SCC(=O)O)c4c(nc3c2)CCCC4)c1`, the activation is 0.29%. `Cc1c(C(=O)NCCN(C)C)oc2ccc(S(=O)(=O)N3CCCC3)cc12`: the activation is 111% (active).

Regarding `C/C(CC(=O)NCc1ccc(Cl)cc1)=N\NC(=O)COc1ccc(C)cc1Br`, the activation is -5.14%. Take `CC[C@]1(C(=O)OC)[C@H]2C(=O)N(C)C(=O)[C@H]2[C@H]2CN(C)C(=NCc3ccccc3)N21`: the activation was 74.5% (active). The figure for `O=C(NCCCNC(=O)NC1CCCCC1)NC1CCCCC1` is 6.46%; for `COc1cc(C(=O)N2CCN(C)CC2)cc(OC)c1OC` it is 4.16%. For the compound `CCN(CC)S(=O)(=O)c1cc([N+](=O)[O-])ccc1N=Nc1c(O)n(C)c2ccccc12`, the activation was 142% (active). The figure for `COc1ccc(NC(=O)c2oc3ccc(S(=O)(=O)N4CCOCC4)cc3c2C)cc1` is 8.57%; for `COc1ccc(CCNC(=O)CSc2nc(C)nc3c2oc2ccccc23)cc1OC` it is 6.58%.

Turning to `Cc1ccnc(N2CCN(C(=O)CSc3nc4ccccc4nc3N3CCCCC3)CC2)c1`, the activation was -5.31%. On to `O=C(CCN1C(=O)/C(=C/c2cccs2)SC1=S)NNC(=O)c1cccc(O)c1`, for which the activation is 96.7% (active). For `NC(CSC(c1ccccc1)(c1ccccc1)c1ccc(-c2ccccc2)cc1)C(=O)O` (stereo not drawn) the value was -7.6%; for `CC(C)CCNC(=O)c1ccc2c(Cl)c3c(nc2c1)CCC3`, 0.61%; for `COc1ccc(C(C(=O)NC2CCCCC2)N(C(=O)c2snc(C(N)=O)c2N)c2ccccc2OC)cc1` (stereo not drawn), 6.68%.

As to `Cc1ccccc1CSc1nnc(-c2cccnc2)n1N`, the activation is -17.4%. Take `O=C(COC(=O)c1cccc(Cl)c1)NC(=O)NCc1ccccc1`: the activation was -3.25%. For the compound `O=C(CN1CCN(c2ccc(O)cc2)CC1)Nc1ccc(-c2ccccc2)cc1`, the activation is 111% (active). The figure for `CC(C)(C)[C@H]1C=C(C(=O)NCc2ccccc2)O[C@@H](OCc2ccc(CO)cc2)C1` is 3.75%; for `O=c1c2ccccc2nc(/C=C/c2ccco2)n1-c1ccccc1O` it is -0.876%. With `CCNC(=O)NC(=O)C(C)OC(=O)C1CCN(S(=O)(=O)c2ccccc2F)CC1` (stereo not drawn), the activation is 5.47%. For `CCOC(=O)N1CCN(C(=O)CN(C2CCCCC2)S(C)(=O)=O)CC1` the value was -5%. `Cc1ccc(-c2nn(-c3ccccc3)cc2/C=C2\SC(=S)N(CCCCCC(=O)O)C2=O)o1`: the activation is 3200% (active). For `COc1ccc(CCNC(=O)c2nnc(CS(=O)(=O)c3ccccc3)o2)cc1OC`, the activation is 6.35%. Take `O=C(COC(=O)Cn1[nH]c(=O)c2ccccc2c1=O)Nc1ncc(Cl)cc1Cl`: the activation was -9.39%.

Turning to `O=C(c1ccc(Cl)nc1)N1CCN(S(=O)(=O)c2ccc3c(c2)OCCO3)CC1`, the activation was 2.83%. For `CC(C)Cn1c(CCC(=O)O)ccc1-c1cccs1` the value was -11.1%; for `O=C1C2(Cl)C3(Cl)C4(Cl)C(Cl)(Cl)C5(Cl)C3(Cl)C1(Cl)C5(Cl)C24Cl` (stereo not drawn), 65.6% (active). For `COc1cc(Cl)c(C)cc1NC(=O)COC(=O)c1cc(SC)ccc1Cl` the value was -5.68%; for `CC(=O)N1C(=O)/C(=C2\SC(=S)N(NC(=O)c3ccc(O)cc3)C2=O)c2ccccc21`, 4.76%; for `COC(=O)Cc1csc(/N=C/c2c(O)n(-c3cccc(C(F)(F)F)c3)c(=O)c3ccccc23)n1`, -24.2%.

`C=CCn1c(-c2ccc(Cl)cc2)ccc(C#N)c1=O`: the activation is 2.85%.

`Cc1nc(Nc2ccccc2F)c2nnn(Cc3ccccc3Cl)c2n1`: the activation was 61.6% (active). The figure for `COc1ccc(CN(C)C(=S)Nc2ccc(Cl)cc2Cl)cc1` is 7.07%; for `O=C(O)C(c1ccccc1)N1C(=O)/C(=C\c2ccc(-c3cccc(Cl)c3)o2)SC1=S` (stereo not drawn) it is 199% (active); for `COc1cc(OC)cc(-c2c(C#Cc3ccsc3)c3cc(-c4ccc(OC)cc4F)ccc3n2C)c1` it is -17.7%. Turning to `CCOc1ccc(N(CC(=O)NCCOc2ccccc2OC)S(=O)(=O)c2ccccc2)cc1`, the activation was -0.33%.

In the case of `CCOC(=O)c1c(C)[nH]c(C)c1C(=O)COC(=O)/C=C/c1cccc([N+](=O)[O-])c1`, the activation was 3.22%. For `CCOc1ccc(N2C(=O)/C(=C/c3ccc(C)o3)N(C)C2=S)cc1` the value was 53.2% (active); for `Cc1cc(NC(=O)CSc2nc(C(C)C)nc3sc4c(c23)CCC(C)C4)no1` (stereo not drawn), 2.72%.

With `O=c1o[nH]c(-c2ccccc2)c1N=Nc1c(F)cccc1Cl`, the activation is -10.5%.

Take `COCCCNC(=O)c1c(F)c(F)c(F)c(F)c1F`: the activation is 5.56%. `Cc1nn2c3cc(N4CCOCC4)ccc3nc2c2ccccc12`: the activation was 31.7%. With `CCC(C)(C)NC(=O)C(c1ccccn1)N(C(=O)c1csnn1)c1ccccc1` (stereo not drawn), the activation was 5.61%. As for `COc1ccc(N=Cc2c(O)n(C)c(=O)[nH]c2=O)cc1`, the activation is -3.16%. For `CC(C)NC(=O)C(=O)NCCCOC(C)C` the value was 15.5%; for `CN(C)c1ccc(Nc2c3c4c(cccc4n(C)c2=O)C(=O)c2ccccc2-3)cc1`, 178% (active).

Consider `COc1cc(OC)c(C(=S)N2CCCC2)cc1OC`, for which the activation is 9.16%. For `C=CCSc1nc(Cc2ccc(Cl)cc2)nc2ccccc12`, the activation is -10.7%.

For the compound `COc1cc(S(=O)(=O)N2CCN(C(=O)C3CC3)CC2)ccc1NC(C)=O`, the activation is 3.42%. For `CN(C)c1ccc(C2N(C)C(=O)c3ccccc3N2C)cc1` (stereo not drawn) the value was -0.422%; for `CCOC(=O)N1CCN(C(=O)c2ccc3nc4cc(Cl)ccc4c(=O)n3c2)CC1`, -2.93%. In the case of `CCCCn1c(N)c(N(CC(C)C)C(=O)c2ccc(-n3c(C)ccc3C)cc2)c(=O)[nH]c1=O`, the activation was -0.38%. The figure for `Cc1ccc(Nc2nc(-c3ccc(O)cc3O)cs2)nc1` is 17.4%; for `CSc1ccccc1C(=O)OCC(=O)N1CCN(C(C)=O)CC1` it is 1.11%; for `CC(C(=O)Nc1ccc(O)c(C(=O)O)c1)N1C(=O)/C(=C/c2cccs2)SC1=S` (stereo not drawn) it is 3.14%. As to `COc1ccc(/C=C/c2c(-c3cccc(C)c3)oc3ccc(-c4ccc5c(c4)OCO5)cc23)cc1`, the activation was -7.77%.

In the case of `Cc1cccc(N2C(=O)C3C(c4ccccc4)OC4(C(=O)c5ccccc5C4=O)C3C2=O)c1` (stereo not drawn), the activation is 0.83%. Turning to `O=c1cc(CN2CCN(c3cccc(Cl)c3)CC2)c2cc3c(cc2o1)CCCC3`, the activation is -4.83%. For `COCCCNc1nc2c(-c3cccc(C)c3)nnn2c2ccc(Cl)cc12` the value was 6.31%; for `O=C(COC(=O)CNC(=O)C1CCCCC1)NCc1ccccc1`, 0.98%. As to `CCC(=O)CC(c1ccc([N+](=O)[O-])cc1)c1c(O)c2ccccc2oc1=O` (stereo not drawn), the activation was 1%. For the compound `O=C(NCc1cccc(Cl)c1)C1=CC=CN2CCS(=O)(=O)N=C12`, the activation was -3.56%. For `CCCC1(C(=O)OC)NC(c2ccco2)C2C(=O)N(C)C(=O)C21` (stereo not drawn) the value was -13%. On to `O=C(Nc1ccc2oc(-c3ccccc3F)nc2c1)c1ccco1`, for which the activation was 1.3%.

For `CN(C)c1ccc(/C=C2\NC(=S)N(Cc3ccccc3)C2=O)cc1`, the activation is 56.4% (active). For `Cc1cc(C)cc(Oc2c(C(F)(F)F)oc3cc(OCC(=O)O)ccc3c2=O)c1` the value was 2.37%; for `Cc1ccccc1Nc1c([N+](=O)[O-])ccc2nonc12`, -7.83%.

As to `Cc1ccc(N=Cc2c(O)n(-c3nccs3)c(=O)c3ccccc23)c(C)c1`, the activation is 1250% (active).

Turning to `COc1cc(C(=O)N2C(=O)c3cccc(N)c3C2=O)cc(OC)c1OC`, the activation was 75.9% (active).

For `OCC[C@H]1C[C@H](O)[C@@H](O)[C@]2(CCc3ccccc3O2)O1`, the activation was 2.25%. The figure for `COC(=O)Cn1c(=NC(=O)CSCC(=O)Nc2cc(C)on2)sc2ccccc21` is 5.86%. Take `CCO/C=C1\C(=O)N(c2ccc(OCC)cc2)C(=O)c2ccccc21`: the activation is 5.56%. The figure for `Cc1ccc(C(=O)O)cc1N1C(=O)CCCC1=O` is 4.24%.

For `O=C(CN1CCN(Cc2ccc(F)cc2Cl)C1=O)NCc1cccs1`, the activation is 2.52%.

Regarding `CCC(C(=O)NC1CCCCC1)N(C(=O)c1snc(C(N)=O)c1N)c1ccc(OC)cc1OC` (stereo not drawn), the activation was 8.72%. For `O=C(NCCOc1ccccc1)N1[C@H]2CC[C@@H]1C=C(c1ccc(F)cc1OCc1ccccc1)C2` the value was -1.59%; for `CN(C(=O)CC(NC(=O)c1ccccc1)(c1ccccc1)c1ccccc1)c1ccccc1`, 10.5%. As to `CCCCN(CC(=O)Nc1cccc(S(=O)(=O)N2CCCC2)c1)Cc1nc2ccccc2c(=O)[nH]1`, the activation is -2.27%. With `O=C1CN(C(=O)c2cc(F)cc(F)c2)c2ccccc2N1`, the activation was 10.5%. In the case of `CCN1/C(=C/c2ccc3ccc(C)cc3[n+]2CC)Sc2ccccc21`, the activation was 72.6% (active). As to `O=C1CC(Sc2ncn[nH]2)C(=O)N1c1ccccc1` (stereo not drawn), the activation is 3.68%. For the compound `CCOC(=O)c1ccc(NC(=O)c2ccc(NC(=O)C3CCCO3)cc2)cc1` (stereo not drawn), the activation was 2.03%. The figure for `Cc1cccc(-n2c(O)c(C=Nc3ccccc3N)c(=O)[nH]c2=O)c1` is 10.4%; for `c1ccc(-c2cn3c(n2)CCc2ccc4cccnc4c2-3)cc1` it is 4.41%.
